In ChEMBL document CHEMBL3988442, “University of Dundee, Small-Polar-MMV Screening Library” (2021):
Hit rate of the full screen: of about 48,000 compounds, about 13,000 (27%) showed an effect of 50% or more. This is one part of the list.

system: Wolbachia pipientis; test: Anti-Wolbachia Cell-Based Screen; format: functional; set-up: scale not given: in the data most compounds retested in dose-response had high values; details: 5 µM

| Structure (SMILES) | Percent Effect |
| --- | --- |
| CN(C)S(=O)(=O)N1CC(c2nc(-c3ccsc3)no2)C1 | -5.352% |
| O=S(=O)(Nc1cnn(C2CCOCC2)c1)c1ccc(Br)cc1 | 132.2% |
| CCc1ccc(CN2C[C@@H](C(=O)O)[C@H](c3ccccc3OC)C2)o1 | -18.6% |
| CNC(=O)C1CN(c2cc(C)ncn2)CCN1Cc1ccccc1 (stereo not drawn) | 91.54% |
| Cc1n[nH]c(C)c1Sc1ccccc1NC(=O)N1CCOCC(O)C1 (stereo not drawn) | -4.124% |
| Cc1ccc(C(NC(=O)CN2CCc3c(ncn3C)C2)C2CC2)cc1 (stereo not drawn) | 0.6431% |
| CCc1nc(C(=O)NCc2ccc(N3CCNC(=O)C3)c(F)c2)c[nH]1 | -14.99% |
| CN(Cc1cnn(C)c1)C(=O)NCc1nnc2n1CCC2 | -11.71% |
| CCC(C)(NCc1nnc(C(C)(C)C)o1)c1nccs1 (stereo not drawn) | -1.916% |
| O=C(O)C(F)(F)F.O=C(O)C(F)(F)F.c1cncc(-c2ccc3c(c2)CCC32CCN(Cc3ccco3)CC2)c1 | 99.06% |
| Cc1cc(C)c2nc(CN3C[C@H](CCO)[C@@H](N)C3)cc(O)c2c1 | -3.113% |
| O=C(O)C(F)(F)F.O=C(c1ccsc1)N1CCc2c(COCC3CC3)cncc2C1 | -5.644% |
| Cc1nn(C)cc1C(=O)N1CCCC(n2nnc3cc(F)ccc32)C1 (stereo not drawn) | 70.61% |
| O=C(C(O)c1ccccc1Cl)N1CCCN(Cc2cccnc2)CC1 (stereo not drawn) | -0.1768% |
| CCS(=O)(=O)N1CC[C@@H]2[C@H](CC1)N(Cc1cccnc1)CCS2(=O)=O.O=C(O)C(F)(F)F.O=C(O)C(F)(F)F | 110.8% |
| CN(C)C(C(=O)NCCn1cccc1)c1cccc(F)c1 (stereo not drawn) | 1.101% |
| CS(=O)(=O)N1CC[C@@H]2[C@@H]1CCN2Cc1ccc2c(c1)OCO2.O=C(O)C(F)(F)F | -17.32% |
| Cc1noc(C2CCCN(C(=O)c3cc(Cl)cn3C)C2)n1 (stereo not drawn) | -4.017% |
| c1ccc(-c2cnc(CNC3CCc4ncnn4C3)o2)cc1 (stereo not drawn) | 7.622% |
| CCc1cnc(CN(C)C(=O)NC2CCN(C)C2=O)s1 (stereo not drawn) | 1.007% |
| O=C(NC1CCCC1)c1nc2c(o1)CN(CCO)C2 | 4.983% |
| FC1(F)CCN(Cc2ccccn2)CC12CCN(c1cnccn1)C2.O=C(O)C(F)(F)F.O=C(O)C(F)(F)F.O=C(O)C(F)(F)F (stereo not drawn) | 108% |
| Cc1ccc(C(=O)O)cc1S(=O)(=O)N(CC(C)O)c1ccccc1 (stereo not drawn) | -9.364% |
| COC(C)c1cccc(NCc2cccs2)c1 (stereo not drawn) | 2.749% |
| CCOCCCNc1nc(CS(=O)(=O)c2ccccc2)cs1 | -0.3734% |

| Structure (SMILES) | Percent Effect |
| --- | --- |
| CN(C)c1cccc(C2CCCN2S(N)(=O)=O)c1 (stereo not drawn) | -8.581% |
| Cn1ccc(C(=O)N2CCOC(c3ccccc3)C2)cc1=O (stereo not drawn) | -8.227% |
| O=C(C[C@H]1[C@H]2CN(c3ncccn3)C[C@@H]12)Nc1cccnc1.O=C(O)C(F)(F)F.O=C(O)C(F)(F)F | -0.113% |
| CCc1ncc(C(=O)N2CCCCC2Cn2cccn2)s1 (stereo not drawn) | -1.613% |
| OCCOc1ccc(NCc2cccc3cn[nH]c23)cn1 | 11.64% |
| CNC(=O)CN1CCC(CN(C)CCSc2ccccc2)CC1 | 112.7% |
| CC(C)N1CCC(NC(=O)NC2CCOc3ccc(Br)cc32)CC1 (stereo not drawn) | 4.745% |
| O=C(Nc1cnccn1)[C@@H]1C[C@H]2OCC[C@H]2N(c2ncc(F)cn2)C1 | -10.05% |
| N#CCCNC(=O)CSc1cc(F)ccc1F | 8.044% |
| CN(Cc1nc(C2CC2)no1)C(=O)C1COc2ccccc2C1 (stereo not drawn) | 29.53% |
| CCNS(=O)(=O)C1CCN(C(=O)c2ccc(CC)o2)C1 (stereo not drawn) | 1.453% |
| CCn1cc(CN(C)c2nc(C)c3ccc(S(C)(=O)=O)cc3n2)cn1 | -19.68% |
| CC(C(=O)N1CCC(Cc2ccc(F)cc2)CC1)n1ccnc1 (stereo not drawn) | -3.796% |
| Cc1nnc(SCCC(=O)N(C)Cc2c(F)cccc2Cl)[nH]1 | 13.01% |
| CS(=O)(=O)NCC1CCCCN1Cc1ccccc1C#N (stereo not drawn) | 1.848% |
| CCN1CCOC(CNCc2csc(C)n2)C1 (stereo not drawn) | 88.2% |
| CCC(C)CN(C)C(=O)NCc1ccccc1-n1cccn1 (stereo not drawn) | -6.014% |
| COc1ccc(Cl)cc1NCC(=O)NCCc1ccccn1 | 3.443% |
| O=C(NCc1ccco1)N1CCCCC1c1nc(-c2ccncc2)no1 (stereo not drawn) | 87.86% |
| CC1CCN(S(=O)(=O)NCc2ccccc2Cn2cccn2)CC1 | 110.3% |
| Cc1noc([C@@H]2C[C@H]3CN(C(=O)C4CCN(C)CC4)C[C@H]3O2)n1.O=C(O)C(F)(F)F | 11.84% |
| O=C(c1csnn1)N1CCCC(n2cncn2)C1 (stereo not drawn) | 98.21% |
| Cn1cnnc1CN1CCC2(CCCN(C3CCCC3)C2=O)C1 (stereo not drawn) | 103.4% |
| CN1CCC(N(C)C[C@H]2CC[C@@H](Cc3ccc4c(cnn4C)c3)O2)CC1 | -7.23% |
| CN1C[C@@H](C(=O)N2CCOCC2)[C@@]2(CCc3ccccc3C(=O)N2)C1 | 147.9% |

| Structure (SMILES) | Percent Effect |
| --- | --- |
| Cc1ccc(-c2cnn(CC(=O)NC(C)C)c2)cc1 | 96.48% |
| COc1c(CNC(C)C(=O)NC2CCCC2)c(C(C)C)nn1C (stereo not drawn) | -36.61% |
| O=C(Nc1cnn(CCN2CCOCC2)c1)c1ccccn1 | -4.684% |
| CN1C(=O)C(c2ccccc2)CC12CCN(CCN1CCCC1=O)CC2 (stereo not drawn) | -2.19% |
| C/C(=C\c1ccccc1)CN1CCCC(c2nnc3n2CCNCC3)C1.Cl (stereo not drawn) | 87.16% |
| COc1ccc(C)cc1CCNS(=O)(=O)c1ccc2c(c1)CCC(=O)N2 | -14.2% |
| O=C(CCNCc1cc(O)c2cc(F)ccc2n1)N1CCCC1 | 24.8% |
| Cc1ccc(CN2CC[C@H](c3nnc(-c4ccco4)o3)C2)cc1 | -0.8562% |
| Cc1cc(C(=O)N2CCC3(CC2)C(=O)N(C)CCN3CC(C)C)c(C)o1.O=C(O)C(F)(F)F | 105.2% |
| CN(c1ncnc2ccccc12)C1CCCN(c2cccnn2)C1 (stereo not drawn) | 80.98% |
| CCOCC1CN(CCN2CCCCC2)Cc2cnn(C)c21.O=C(O)C(F)(F)F.O=C(O)C(F)(F)F.O=C(O)C(F)(F)F (stereo not drawn) | 3.922% |
| Cn1cc(NC(=O)N2CCC(NS(C)(=O)=O)CC2)ccc1=O | -4.185% |
| Cc1cn(CC(=O)NC2CCN(C(=O)C3CC3)CC2)c2ccccc12 | 4.79% |
| Cc1ccc(-c2cc(-c3nc(CN4CCN(C)CC4)no3)n[nH]2)cc1 | -2.901% |
| CC(NC(=O)Nc1cccnc1N1CCOCC1)c1ccccc1 (stereo not drawn) | -4.6% |
| Cc1nc[nH]c1CN(Cc1ccc(F)cc1)C1CC(C)(C)NC(C)(C)C1 | 102.8% |
| CC(Cn1cccn1)NC(=O)Nc1ccc(N(C)C)nc1 (stereo not drawn) | 1.644% |
| O=C(c1cc(COc2ccc3c(c2)OCO3)[nH]n1)N1CCCCO1 | 18.38% |
| O=C(C1CC1)N1CC[C@@H]2[C@H](CC1)N(Cc1cccnc1)CCS2(=O)=O.O=C(O)C(F)(F)F.O=C(O)C(F)(F)F | 101.3% |
| O=C(NC1CCN(Cc2ccc(F)cc2)CC1)c1ccc2c(c1)CCC2 | -15.84% |
| CNS(=O)(=O)Cc1ccc(CNC(=O)c2ccc(C)[nH]c2=O)cc1 | 6.775% |
| CC(COc1ccccc1F)NC(=O)N[C@@H]1C=C[C@H](CO)C1 (stereo partly drawn) | -7.056% |
| Cc1n[nH]c(=O)c2c(NC(=O)CN3CCC(C)CC3)oc(C)c12 | 8.431% |
| CN1C(=O)CC[C@@H]2N(C(=O)CCc3cccnc3)CCCC[C@@]21C | 73.04% |
| COC(=O)c1ccoc1CN(C1CC1)C1CCS(=O)(=O)C1 (stereo not drawn) | 104.7% |

| Structure (SMILES) | Percent Effect |
| --- | --- |
| Cc1csc2c(=O)n(CCN3CCNCC3)cnc12 | -1.772% |
| CC(=O)N1CCN(C(=O)CCCc2nc(C(C)C)no2)CC1 | -8.538% |
| O=C(O)C(F)(F)F.O=C(O)C(F)(F)F.O=C(c1cccnc1)N1CC[C@H](OCC2CC2)[C@@H]1Cc1cccnc1 | -13.6% |
| Cn1nnc2c(sc3nc(N4CCOCC4)c4c(c32)CCC4)c1=O | 117% |
| CCS(=O)(=O)N1CCC(NCC2CNc3cc(C)nn3C2)CC1 (stereo not drawn) | -5.639% |
| Cc1ccc(-c2ncc(CN3CCN(C(=O)N(C)C)CC3)s2)o1 | 25.76% |
| Cc1ccoc1C(=O)N1CC[C@@H]2CN(C3CCOCC3)CCO[C@@H]2C1.O=C(O)C(F)(F)F | 107.8% |
| O=C(NCC1CC2(CO1)CN(c1nncs1)C2)C1CCC1 (stereo not drawn) | 113.3% |
| Cc1nc(NC(=O)C(C)S(C)(=O)=O)sc1Cc1ccc(F)cc1 (stereo not drawn) | 3.284% |
| O=C1CNc2ncnc(Nc3cnn(Cc4cccc(F)c4)c3)c2N1 | 115.2% |
| O=C(c1ccc2c(c1)[nH]c(=O)n2C1CCCC1)N1CCSCC1 | 1.159% |
| NCC1Cc2cccc(-c3nccc(N4CCC(O)CC4)n3)c2O1 (stereo not drawn) | -9.933% |
| Cc1[nH]c(=O)[nH]c(=O)c1CN1CCCC(CCc2ccc(F)cc2F)C1 (stereo not drawn) | 2.06% |
| CCCN1CCc2nc(N3CCOCC3)nc(NC(C)C)c2C1 | -9.413% |
| CCSc1ncccc1C(=O)NCc1ccc(N(C)C)cc1 | 103% |
| CC[C@H]1COCCN1C(=O)c1cnc(-c2ccccc2)nc1C | -84.76% |
| CCN(CC)Cc1ccc(C(=O)N2CCN(CC(C)O)CC2)cc1 (stereo not drawn) | -1.675% |
| N#Cc1cccc(C(=O)N2CC(c3nc(-c4ccc[nH]c4=O)no3)C2)c1 | 9.318% |
| COCCN(C)C[C@@H]1CCC[C@@H]2CN(c3cc(OC)ncn3)C[C@@H]21.O=C(O)C(F)(F)F | -6.847% |
| CCN1CCN(C(=O)C2CCCc3[nH]ncc32)CC1 (stereo not drawn) | -17.44% |
| Cc1cccc(CO[C@H]2CN(c3nnc(C)s3)[C@@H]3CCCO[C@H]23)n1.O=C(O)C(F)(F)F.O=C(O)C(F)(F)F | -4.881% |
| CNC(=O)c1cccc(CCNc2ccc(C#N)cn2)c1 | -20.96% |
| CCN(Cc1ccoc1)C(=O)NC1CCN(CC2CCCC2)CC1 | -1.692% |
